Measurements: PubChem BioAssay (NCATS)
Inconclusive results are not listed. Active and inactive are the calls of the source. Calls follow the shape of the dose curve; as a rule, active = well fitted curve in the direction sought with a large enough effect; inconclusive = small, poorly fitted or top-dose-only effect, or another doubt; inactive = no such curve, though single readings can be large; an effect the other way counts as inactive or inconclusive.

Columns and labels:
[1] = Quantitative High-Throughput drug screen in 47 multiple myeloma cell lines against the NCATS MIPE library collection: INA6_PLB cell viability assay (AID 1918965; also: nearly all actives have a fitted effect of over 55% in size)
How it was run: (§1)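 Viability readout: CellTiter-Glo luminescence following 5 min room-temperature incubation with reagent. Prior exposure: 48 h, 37C, humidified 5% CO2, 500 cells per well.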

[2] = Quantitative High-Throughput drug screen in 47 multiple myeloma cell lines against the NCATS MIPE library collection: JJN3_DSMZ cell viability assay (AID 1918966; also: nearly all actives have a fitted effect of over 50% in size)
How it was run: (§2)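 qHTS of the MIPE 4.0 collection: 500 myeloma cells/well, 48 h drug exposure at 37C in 5% CO2, then CellTiter-Glo for 5 min at room temperature before luminescence reading.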

[3] = Quantitative High-Throughput drug screen in 47 multiple myeloma cell lines against the NCATS MIPE library collection: Karpas25_ECACC cell viability assay (AID 1918968; also: nearly all actives have a fitted effect of over 35% in size)
How it was run: as §2

[4] = Quantitative High-Throughput drug screen in 47 multiple myeloma cell lines against the NCATS MIPE library collection: KMS12BM_JCRB cell viability assay (AID 1918971); also: nearly all actives have a fitted effect of over 35% in size
How it was run: (§3)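 Myeloma cells (500 per well) were exposed to MIPE 4.0 compounds by pin transfer and incubated 48 hours at 37C, 5% CO2. Viability was read as ATP by CellTiter-Glo luminescence, normalised to DMSO (100%) and media-only (0%) wells.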

[5] = Quantitative High-Throughput drug screen in 47 multiple myeloma cell lines against the NCATS MIPE library collection: KMS20_JCRB cell viability assay (AID 1918973); also: nearly all actives have a fitted effect of over 45% in size
How it was run: as §2

[6] = Quantitative High-Throughput drug screen in 47 multiple myeloma cell lines against the NCATS MIPE library collection: KMS26_JCRB cell viability assay (AID 1918975); also: nearly all actives have a fitted effect of over 45% in size
How it was run: as §3

[7] = Quantitative High-Throughput drug screen in 47 multiple myeloma cell lines against the NCATS MIPE library collection: MMM1_PLB cell viability assay (AID 1918976); also: nearly all actives have a fitted effect of over 35% in size
How it was run: (§4)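 Cells were exposed to library compounds for 48 hours, after which ATP was measured by CellTiter-Glo. Signal was taken as median relative luminescence units.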

[8] = Quantitative High-Throughput drug screen in 47 multiple myeloma cell lines against the NCATS MIPE library collection: NCIH929_DSMZ cell viability assay (AID 1918978); also: nearly all actives have a fitted effect of over 35% in size
How it was run: as §4

[9] = Quantitative High-Throughput drug screen in 47 multiple myeloma cell lines against the NCATS MIPE library collection: MM1S_ATCC cell viability assay (AID 1918980); also: nearly all actives have a fitted effect of over 45% in size
How it was run: as §4

[10] = Quantitative High-Throughput drug screen in 47 multiple myeloma cell lines against the NCATS MIPE library collection: MM1R_ATCC cell viability assay (AID 1918981); also: nearly all actives have a fitted effect of over 35% in size
How it was run: as §4

[11] = Quantitative High-Throughput drug screen in 47 multiple myeloma cell lines against the NCATS MIPE library collection: KMS28PE_JCRB cell viability assay (AID 1918983); also: nearly all actives have a fitted effect of over 35% in size
How it was run: as §4

[12] = Quantitative High-Throughput drug screen in 47 multiple myeloma cell lines against the NCATS MIPE library collection: KMS34_JCRB cell viability assay (AID 1918985); also: nearly all actives have a fitted effect of over 40% in size
How it was run: as §4

[13] = Quantitative High-Throughput drug screen in 47 multiple myeloma cell lines against the NCATS MIPE library collection: H1112_PLB cell viability assay (AID 1918967; also: nearly all actives have a fitted effect of over 30% in size)
How it was run: as §2

[14] = Quantitative High-Throughput drug screen in 47 multiple myeloma cell lines against the NCATS MIPE library collection: KMS27_JCRB cell viability assay (AID 1918970); conditions: KMS27 myeloma cells, CellTiter-Glo ATP viability, 48 h; viability (% of DMSO): at 45.8 µM (top of the series); also: nearly all actives have a fitted effect of over 30% in size
How it was run: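 Myeloma cells (500 per well) were exposed to MIPE 4.0 compounds for 48 h at 37 °C, 5% CO2; viability was read as ATP luminescence with CellTiter-Glo, normalized to DMSO-only (100%) and media-only (0%) wells.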

[15] = Quantitative High-Throughput drug screen in 47 multiple myeloma cell lines against the NCATS MIPE library collection: KMS12PE_JCRB cell viability assay (AID 1918972); also: nearly all actives have a fitted effect of over 30% in size
How it was run: as §1

[16] = Quantitative High-Throughput drug screen in 47 multiple myeloma cell lines against the NCATS MIPE library collection: MOLP8_DSMZ cell viability assay (AID 1918977); also: nearly all actives have a fitted effect of over 45% in size
How it was run: as §4

[17] = Quantitative High-Throughput drug screen in 47 multiple myeloma cell lines against the NCATS MIPE library collection: LP1_DSMZ cell viability assay (AID 1918982); also: nearly all actives have a fitted effect of over 35% in size
How it was run: as §4

[18] = Quantitative High-Throughput drug screen in 47 multiple myeloma cell lines against the NCATS MIPE library collection: L363_DSMZ cell viability assay (AID 1918984); conditions: L363 myeloma viability, CellTiter-Glo ATP luminescence, 48 h; viability (% of control): at 45.8 µM (top of the series); also: nearly all actives have a fitted effect of over 40% in size
How it was run: as §4

[19] = Quantitative High-Throughput drug screen in 47 multiple myeloma cell lines against the NCATS MIPE library collection: OCIMY1_PLB cell viability assay (AID 1918979); also: nearly all actives have a fitted effect of over 35% in size
How it was run: as §4

[20] = Quantitative High-Throughput drug screen in 47 multiple myeloma cell lines against the NCATS MIPE library collection: KMS21BM_JCRB cell viability assay (AID 1918974); conditions: ATP luminescence, 48 h; viability: at 45.8 µM (top of the series)
How it was run: as §2

Measured: Potency
Potency is read from the fitted curve at half-maximal effect.

CN(C)S(=O)(=O)c1ccc2c(c1)C(=Cc1cc3c([nH]1)CCCC3)C(=O)N2
active: [1] 3.72 µM | [2] 4.69 µM | [3] 16.6 µM | [4] 8.33 µM | [5] 10.5 µM | [6] 2.35 µM | [7] 18.7 µM | [8] 18.7 µM | [9] 20.9 µM | [10] 2.96 µM | [11] 20.9 µM | [12] 5.9 µM

COc1ccc(-c2cc(=O)c3c(O)cc(O[C@@H]4O[C@H](CO[C@@H]5O[C@@H](C)[C@H](O)[C@@H](O)[C@@H]5O)[C@@H](O)[C@H](O)[C@@H]4O)cc3o2)cc1O
active: [1] 26.4 µM | [13] 13.2 µM | [3] 11.8 µM | [6] 20.9 µM | [8] 9.35 µM
inactive: [14] | [15] | [16] | [10] | [17] | [11] | [18] | [12]

CCCCCCCCCCCCCC(=O)N[C@H](CO)[C@H](O)c1ccc([N+](=O)[O-])cc1
inactive: [19]
active: [1] 23.5 µM | [2] 18.7 µM | [3] 18.7 µM | [4] 23.5 µM | [15] 8.33 µM | [5] 23.5 µM | [8] 23.5 µM | [10] 18.7 µM | [11] 16.6 µM | [18] 16.6 µM

Cn1cnc(-c2cc3nccc(Oc4ccc(NC(=S)NC(=O)Cc5ccccc5)cc4F)c3s2)c1
inactive: [16]
active: [1] 6.62 µM | [2] 16.6 µM | [5] 13.2 µM | [17] 16.6 µM

CC(=O)NCCC(=O)N[C@@H](CCC(N)=O)C(=O)N[C@@H](CO)C(=O)N[C@@H](CCC(N)=O)C(=O)N[C@@H](CCC(N)=O)C(=O)N[C@H](C(=O)N[C@@H](Cc1ccccc1)C(=O)N[C@]1(C)CCCCCCC=CCCC[C@@](C)(C(=O)N[C@@H](CCC(N)=O)C(=O)N[C@@H](CC(N)=O)C(N)=O)NC(=O)[C@H](CC(C)C)NC(=O)[C@H](CC(C)C)NC(=O)[C@@H](CCCNC(=N)N)NC(=O)[C@H](Cc2c[nH]c3ccccc23)NC(=O)[C@H](CC(C)C)NC(=O)[C@H](CC(N)=O)NC1=O)[C@H](C)O
inactive: [15]
active: [1] 20.9 µM | [2] 14.8 µM | [3] 26.4 µM | [4] 9.35 µM | [5] 18.7 µM | [6] 14.8 µM | [7] 5.26 µM | [8] 23.5 µM | [9] 20.9 µM | [10] 26.4 µM | [17] 20.9 µM | [11] 18.7 µM

CN1CCN(c2cccc(Nc3nc4c(-c5ccc(S(C)(=O)=O)cc5)cccn4n3)c2)CC1
inactive: [3]
active: [1] 0.59 µM | [13] 2.35 µM | [14] 1.32 µM | [4] 9.35 µM | [15] 0.833 µM | [20] 3.32 µM | [6] 20.9 µM | [16] 9.35 µM | [8] 2.64 µM | [10] 16.6 µM | [17] 14.8 µM | [11] 16.6 µM | [18] 3.32 µM

COC1CCC(C(=O)c2ccc3nc4c(cc3c2)CCCO4)CC1 (stereo not drawn)
active: [1] 13.2 µM | [2] 20.9 µM | [3] 18.7 µM | [4] 20.9 µM | [15] 14.8 µM | [6] 23.5 µM | [7] 2.64 µM | [8] 23.5 µM | [9] 20.9 µM | [11] 23.5 µM | [18] 23.5 µM | [12] 29.6 µM

COc1c(C)c2c(c(O)c1CC=C(C)CCC(=O)OCCN1CCOCC1)C(=O)OC2
inactive: [5] | [6]
active: [1] 1.87 µM | [13] 3.32 µM | [3] 4.18 µM | [14] 2.09 µM | [4] 4.18 µM | [15] 3.72 µM | [16] 2.96 µM | [19] 10.5 µM | [9] 6.62 µM | [10] 11.8 µM | [17] 6.62 µM | [11] 4.69 µM | [12] 5.9 µM

CC1(C)[C@H]2CC[C@]3(C)[C@@H](C(=O)C=C4[C@@H]5C[C@@](C)(C(=O)O)CC[C@]5(C)CC[C@]43C)[C@@]2(C)CC[C@@H]1O
active: [7] 3.72 µM | [11] 18.7 µM
inactive: [1] | [13] | [14] | [6] | [8] | [19] | [9] | [10] | [17]

Clc1ccc(COC(Cn2ccnc2)c2ccc(Cl)cc2Cl)c(Cl)c1 (stereo not drawn)
active: [1] 20.9 µM | [13] 18.7 µM | [3] 18.7 µM | [4] 20.9 µM | [15] 18.7 µM | [20] 37.2 µM | [6] 23.5 µM | [16] 18.7 µM | [8] 18.7 µM | [10] 23.5 µM | [11] 18.7 µM | [18] 20.9 µM

O=C(NC[C@H](O)CO)c1ccncc1Nc1ccc(I)cc1F
inactive: [7] | [17]
active: [1] 5.9 µM | [13] 13.2 µM | [3] 6.62 µM | [14] 1.48 µM | [5] 0.0526 µM | [19] 0.0935 µM | [9] 18.7 µM | [10] 13.2 µM | [18] 13.2 µM | [12] 1.18 µM

CC(=O)Nc1cccc(-n2c(=O)n(C3CC3)c(=O)c3c(Nc4ccc(I)cc4F)n(C)c(=O)c(C)c32)c1
active: [1] 0.0418 µM | [13] 0.0469 µM | [3] 1.66 µM | [5] 0.0118 µM | [20] 0.0332 µM | [7] 7.43 µM | [8] 0.0187 µM | [19] 0.0033 µM | [11] 8.33 µM | [18] 5.9 µM
inactive: [6] | [17] | [12]
